Laboratory results taken from paper PMC7862700, “An all-to-all approach to the identification of sequence-specific readers for epigenetic DNA modifications on cytosine”.

Columns and labels:
Assay in all cases: DAPPL (digital affinity profiling via proximity ligation, sequencing); 10 mM Tris-HCl pH 7.5, 50 mM NaCl, 1 mM DTT, 4% glycerol, room temperature, 30 min; GST-TFs on glutathione beads, 16-mer random dsDNA library, 0.1% formaldehyde crosslink after washing; high values mean tight binding
Conditions in all cases: protein: recombinant; tags: N-terminal GST; dsDNA, one strand shown
FLI1 = target: T1, FLI1 (Homo sapiens, UniProt Q01543 1-452)
T1 sequence: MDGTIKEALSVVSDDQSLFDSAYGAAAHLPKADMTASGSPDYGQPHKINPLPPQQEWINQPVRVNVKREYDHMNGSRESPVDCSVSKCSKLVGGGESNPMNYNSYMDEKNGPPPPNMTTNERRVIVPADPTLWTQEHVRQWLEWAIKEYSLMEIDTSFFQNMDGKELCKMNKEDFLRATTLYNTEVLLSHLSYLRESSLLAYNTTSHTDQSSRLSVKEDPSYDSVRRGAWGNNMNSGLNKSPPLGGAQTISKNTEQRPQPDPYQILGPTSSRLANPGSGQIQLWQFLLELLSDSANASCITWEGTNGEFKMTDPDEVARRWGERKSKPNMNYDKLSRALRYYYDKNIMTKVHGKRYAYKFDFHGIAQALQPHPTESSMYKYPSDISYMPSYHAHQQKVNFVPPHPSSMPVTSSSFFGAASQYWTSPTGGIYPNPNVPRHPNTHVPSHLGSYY
Outline: (§1)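 Human transcription factors were made in yeast as GST fusions, captured on glutathione beads and barcoded with DNA. With a tag-only sample included, the pool was incubated with 200 nmole of a random double-stranded 16-mer DNA library in Tris/NaCl/DTT/glycerol buffer at room temperature for 30 min, then crosslinked with 0.1% formaldehyde after washing, ligated by proximity, amplified and sequenced. For binding signal, each hexamer's read frequency for a factor is divided by its frequency for the tag-only sample.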

ELK1 = target: T2, ELK1 (Homo sapiens, UniProt P19419 1-428)
T2 sequence: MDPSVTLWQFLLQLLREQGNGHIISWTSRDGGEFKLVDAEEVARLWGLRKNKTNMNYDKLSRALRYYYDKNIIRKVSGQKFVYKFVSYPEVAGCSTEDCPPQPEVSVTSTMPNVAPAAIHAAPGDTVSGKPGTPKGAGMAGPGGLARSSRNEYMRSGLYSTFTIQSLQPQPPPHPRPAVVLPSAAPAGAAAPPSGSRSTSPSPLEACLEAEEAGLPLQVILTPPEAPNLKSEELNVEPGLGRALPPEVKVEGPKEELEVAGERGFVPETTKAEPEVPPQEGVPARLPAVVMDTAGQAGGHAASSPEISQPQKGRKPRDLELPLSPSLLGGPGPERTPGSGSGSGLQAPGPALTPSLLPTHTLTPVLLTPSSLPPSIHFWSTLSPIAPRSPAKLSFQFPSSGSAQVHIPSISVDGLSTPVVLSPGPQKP
Outline: as §1

GABPA = target: T3, GABPA (Homo sapiens, UniProt Q06546 1-454)
T3 sequence: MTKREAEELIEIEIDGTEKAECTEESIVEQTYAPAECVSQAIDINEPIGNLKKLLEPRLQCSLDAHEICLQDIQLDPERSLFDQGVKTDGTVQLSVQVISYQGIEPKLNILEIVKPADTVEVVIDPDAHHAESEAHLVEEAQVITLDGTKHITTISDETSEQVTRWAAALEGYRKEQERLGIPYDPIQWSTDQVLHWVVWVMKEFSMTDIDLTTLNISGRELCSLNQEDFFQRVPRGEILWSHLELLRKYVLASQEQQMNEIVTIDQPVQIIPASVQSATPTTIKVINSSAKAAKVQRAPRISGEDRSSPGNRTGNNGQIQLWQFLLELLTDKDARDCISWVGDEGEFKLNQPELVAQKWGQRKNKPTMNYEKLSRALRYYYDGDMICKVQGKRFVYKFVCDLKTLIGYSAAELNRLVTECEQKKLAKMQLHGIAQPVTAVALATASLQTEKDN
Outline: as §1

ERG = target: T4, ERG (Homo sapiens, UniProt P11308 1-479)
T4 sequence: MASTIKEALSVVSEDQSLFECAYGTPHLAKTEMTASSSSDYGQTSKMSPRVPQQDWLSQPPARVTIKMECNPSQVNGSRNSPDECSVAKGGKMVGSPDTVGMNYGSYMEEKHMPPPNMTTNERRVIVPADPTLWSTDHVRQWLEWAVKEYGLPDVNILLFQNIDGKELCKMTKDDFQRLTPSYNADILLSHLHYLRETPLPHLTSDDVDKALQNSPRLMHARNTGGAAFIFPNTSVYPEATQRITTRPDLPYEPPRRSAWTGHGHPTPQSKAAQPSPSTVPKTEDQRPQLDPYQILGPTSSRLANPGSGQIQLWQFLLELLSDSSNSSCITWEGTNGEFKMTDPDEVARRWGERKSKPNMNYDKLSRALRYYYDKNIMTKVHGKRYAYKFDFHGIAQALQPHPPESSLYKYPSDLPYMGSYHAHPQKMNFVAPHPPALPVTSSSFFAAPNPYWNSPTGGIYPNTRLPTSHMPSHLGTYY
Outline: as §1

ELF1 = ELF1 (Homo sapiens, UniProt P32519 1-619)
ELF1, sequence (P32519 whole entry): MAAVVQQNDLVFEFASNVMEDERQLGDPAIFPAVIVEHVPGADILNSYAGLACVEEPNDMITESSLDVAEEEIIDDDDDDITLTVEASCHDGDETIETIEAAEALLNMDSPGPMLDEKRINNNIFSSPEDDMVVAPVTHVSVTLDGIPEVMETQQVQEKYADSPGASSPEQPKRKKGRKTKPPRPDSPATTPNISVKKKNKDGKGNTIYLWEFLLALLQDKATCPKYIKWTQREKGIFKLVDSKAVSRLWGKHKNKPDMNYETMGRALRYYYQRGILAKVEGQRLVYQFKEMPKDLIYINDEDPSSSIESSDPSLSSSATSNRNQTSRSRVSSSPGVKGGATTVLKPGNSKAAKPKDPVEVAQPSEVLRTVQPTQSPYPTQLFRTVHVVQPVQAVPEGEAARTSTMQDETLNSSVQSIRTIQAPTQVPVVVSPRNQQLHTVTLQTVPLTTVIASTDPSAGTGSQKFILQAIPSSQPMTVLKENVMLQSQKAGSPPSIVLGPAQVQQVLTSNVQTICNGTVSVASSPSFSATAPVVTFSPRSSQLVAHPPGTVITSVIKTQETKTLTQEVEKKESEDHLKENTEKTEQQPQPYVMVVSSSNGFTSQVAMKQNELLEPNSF
Outline: as §1

EHF = target: T5, EHF (Homo sapiens, UniProt Q9NZC4 1-300)
T5 sequence: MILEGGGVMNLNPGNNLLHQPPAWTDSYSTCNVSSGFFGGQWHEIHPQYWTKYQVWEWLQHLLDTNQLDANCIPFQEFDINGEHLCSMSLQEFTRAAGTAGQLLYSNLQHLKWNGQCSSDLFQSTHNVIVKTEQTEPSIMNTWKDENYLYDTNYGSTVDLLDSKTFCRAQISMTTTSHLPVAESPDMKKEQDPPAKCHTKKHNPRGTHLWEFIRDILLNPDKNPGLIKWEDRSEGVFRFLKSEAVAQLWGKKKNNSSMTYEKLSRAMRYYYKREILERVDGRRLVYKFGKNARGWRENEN
Outline: as §1

SPI1 = SPI1 (Homo sapiens, UniProt P17947 1-270)
Outline: as §1

SPIB = SPIB (Homo sapiens, UniProt Q01892 1-262)
SPIB, sequence (Q01892 whole entry): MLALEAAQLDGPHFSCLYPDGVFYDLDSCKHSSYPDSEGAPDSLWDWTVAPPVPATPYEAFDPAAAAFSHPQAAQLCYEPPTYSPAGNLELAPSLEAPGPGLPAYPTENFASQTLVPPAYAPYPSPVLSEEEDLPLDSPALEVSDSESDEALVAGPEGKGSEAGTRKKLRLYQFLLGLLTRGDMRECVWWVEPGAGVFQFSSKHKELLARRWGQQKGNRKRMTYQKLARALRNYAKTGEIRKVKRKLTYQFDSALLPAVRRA
Outline: as §1

ELK3 = target: T6, ELK3 (Homo sapiens, UniProt P41970 1-407)
T6 sequence: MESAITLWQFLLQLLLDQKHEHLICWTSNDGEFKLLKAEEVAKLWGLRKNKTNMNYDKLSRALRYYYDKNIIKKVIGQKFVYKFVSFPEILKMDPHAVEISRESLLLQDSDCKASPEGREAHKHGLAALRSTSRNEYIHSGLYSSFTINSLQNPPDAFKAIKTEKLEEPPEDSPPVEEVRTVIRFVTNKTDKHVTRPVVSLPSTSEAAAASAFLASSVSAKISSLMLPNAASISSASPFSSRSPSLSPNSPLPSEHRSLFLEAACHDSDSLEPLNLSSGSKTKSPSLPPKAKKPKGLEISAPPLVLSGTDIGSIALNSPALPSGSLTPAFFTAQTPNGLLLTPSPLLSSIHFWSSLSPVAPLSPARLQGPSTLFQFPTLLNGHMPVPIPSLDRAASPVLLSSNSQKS
Outline: as §1

Sequence | binding signal (FLI1) | binding signal (ELK1) | binding signal (GABPA) | binding signal (ERG) | binding signal (ELF1) | binding signal (EHF) | binding signal (SPI1) | binding signal (SPIB) | binding signal (ELK3)
CTTATC | 1.18 fold enrichment (6-mer frequency, TF over GST control) | 1.15 fold enrichment (6-mer frequency, TF over GST control) | 1.16 fold enrichment (6-mer frequency, TF over GST control) | 1.1 fold enrichment (6-mer frequency, TF over GST control) | 1.21 fold enrichment (6-mer frequency, TF over GST control) | 1.08 fold enrichment (6-mer frequency, TF over GST control) | 1.2 fold enrichment (6-mer frequency, TF over GST control) | 1.21 fold enrichment (6-mer frequency, TF over GST control) | 1.09 fold enrichment (6-mer frequency, TF over GST control)
CGCTTT | 1.31 fold enrichment (6-mer frequency, TF over GST control) | 1.1 fold enrichment (6-mer frequency, TF over GST control) | 1.32 fold enrichment (6-mer frequency, TF over GST control) | 1.15 fold enrichment (6-mer frequency, TF over GST control) | 1.18 fold enrichment (6-mer frequency, TF over GST control) | 1.19 fold enrichment (6-mer frequency, TF over GST control) | 1.59 fold enrichment (6-mer frequency, TF over GST control) | 1.4 fold enrichment (6-mer frequency, TF over GST control) | 1.31 fold enrichment (6-mer frequency, TF over GST control)
CCCGAC | 1.31 fold enrichment (6-mer frequency, TF over GST control) | 1.28 fold enrichment (6-mer frequency, TF over GST control) | 1.39 fold enrichment (6-mer frequency, TF over GST control) | 1.43 fold enrichment (6-mer frequency, TF over GST control) | 1.42 fold enrichment (6-mer frequency, TF over GST control) | 1.31 fold enrichment (6-mer frequency, TF over GST control) | 1.29 fold enrichment (6-mer frequency, TF over GST control) | 1.44 fold enrichment (6-mer frequency, TF over GST control) | 1.43 fold enrichment (6-mer frequency, TF over GST control)
TATATT | 1.34 fold enrichment (6-mer frequency, TF over GST control) | 1.33 fold enrichment (6-mer frequency, TF over GST control) | 1.47 fold enrichment (6-mer frequency, TF over GST control) | 1.41 fold enrichment (6-mer frequency, TF over GST control) | 1.47 fold enrichment (6-mer frequency, TF over GST control) | 1.43 fold enrichment (6-mer frequency, TF over GST control) | 1.3 fold enrichment (6-mer frequency, TF over GST control) | 1.34 fold enrichment (6-mer frequency, TF over GST control) | 1.3 fold enrichment (6-mer frequency, TF over GST control)
CACGAT | 1.4 fold enrichment (6-mer frequency, TF over GST control) | 1.26 fold enrichment (6-mer frequency, TF over GST control) | 1.33 fold enrichment (6-mer frequency, TF over GST control) | 1.24 fold enrichment (6-mer frequency, TF over GST control) | 1.27 fold enrichment (6-mer frequency, TF over GST control) | 1.32 fold enrichment (6-mer frequency, TF over GST control) | 1.27 fold enrichment (6-mer frequency, TF over GST control) | 1.32 fold enrichment (6-mer frequency, TF over GST control) | 1.25 fold enrichment (6-mer frequency, TF over GST control)
AATTAT | 1.24 fold enrichment (6-mer frequency, TF over GST control) | 1.25 fold enrichment (6-mer frequency, TF over GST control) | 1.2 fold enrichment (6-mer frequency, TF over GST control) | 1.26 fold enrichment (6-mer frequency, TF over GST control) | 1.22 fold enrichment (6-mer frequency, TF over GST control) | 1.23 fold enrichment (6-mer frequency, TF over GST control) | 1.18 fold enrichment (6-mer frequency, TF over GST control) | 1.23 fold enrichment (6-mer frequency, TF over GST control) | 1.25 fold enrichment (6-mer frequency, TF over GST control)
CCTTAC | 1.31 fold enrichment (6-mer frequency, TF over GST control) | 1.35 fold enrichment (6-mer frequency, TF over GST control) | 1.37 fold enrichment (6-mer frequency, TF over GST control) | 1.31 fold enrichment (6-mer frequency, TF over GST control) | 1.34 fold enrichment (6-mer frequency, TF over GST control) | 1.28 fold enrichment (6-mer frequency, TF over GST control) | 1.28 fold enrichment (6-mer frequency, TF over GST control) | 1.33 fold enrichment (6-mer frequency, TF over GST control) | 1.22 fold enrichment (6-mer frequency, TF over GST control)
AAAATG | 1.17 fold enrichment (6-mer frequency, TF over GST control) | 1.15 fold enrichment (6-mer frequency, TF over GST control) | 1.16 fold enrichment (6-mer frequency, TF over GST control) | 1.2 fold enrichment (6-mer frequency, TF over GST control) | 1.15 fold enrichment (6-mer frequency, TF over GST control) | 1.21 fold enrichment (6-mer frequency, TF over GST control) | 1.37 fold enrichment (6-mer frequency, TF over GST control) | 1.26 fold enrichment (6-mer frequency, TF over GST control) | 1.18 fold enrichment (6-mer frequency, TF over GST control)
